Target: Glucose transporter (Leishmania mexicana) (UniProt O61059)
Assay: ST_JUDE_LEISH: Cytotoxicity at 2uM final concentration against transgenic Leishmania Mexicana promastigotes LmGT2 that are glucose transport deficient and complemented with the L. Mexicana glucose transporter 2. Activity is measured by DNA content using SYBR green in vitro
Format: functional

Structure (SMILES)	inhibition [%]
CCOC(=O)c1ccc(NC(=O)Nc2ccc(-c3cccc(-c4nc5cc(F)ccc5[nH]4)c3)cc2)cc1	1.54
Cc1cccc2nc(-c3ccc(-c4cccc(CN5CCN(CCO)CC5)c4)cc3)[nH]c12	4.22
CCCCNC(=O)C(C)NC(=O)c1ccc(O)c(-c2ccc(Cl)c(Cl)c2)c1 (stereo not given)	0.05
CCCCCN1CCCN(Cc2cccc(NC(=O)c3ccc4ccccc4c3)c2)CC1	4.95
CN(c1ccc(NC(=O)c2ccc(F)cc2)cc1)C1CCN(Cc2cccc(F)c2)C1 (stereo not given)	3.04
COc1ccc2nccc([C@@H](O)CN3CCC(NCc4nc5ccccc5[nH]4)CC3)c2c1	-0.97
Cc1cc2nc(-c3ccc(C(=O)NCCCc4ccccc4)cc3)[nH]c2cc1C	10.1
NS(=O)(=O)c1cccc(Br)c1	2.22
CCNc1cc(C(=O)N[C@@H](Cc2ccccc2)[C@H](O)CNC(C)C)cc(N2CC(c3ccccc3)CCS2(=O)=O)c1 (stereo not given in full)	4.05
COc1ccc(F)cc1-c1ccc(C(=O)N2CCCN(c3ccc(C#N)cn3)CC2)cc1	-5.82
CCC[C@@H]([C@@H](CC(C)C)C(=O)N[C@@H](CCCNc1nccc(C(F)(F)F)n1)C(=O)Nc1nccs1)N(O)C=O	3.22
CCOc1cc(C(=O)NC2CCN(Cc3ccccc3)CC2)ccc1-c1nc2cc(Cl)c(F)cc2[nH]1	3.19
COc1cccc(CN2CCC(C(=O)Nc3ccc(-c4nc5ccccc5[nH]4)cc3)CC2)c1	20.6
ON=C1CCc2cc(-c3[nH]c(-c4cccc(OCCNCc5ccc(F)cc5)c4)nc3-c3ccncc3)ccc21	10.8
Cc1ccc(-c2nc(N3CCN(C(=O)c4ccco4)CC3)c3ccc(Cl)cc3n2)cc1	2.34
CCOC(=O)c1c(C)noc1Nc1cccc(C)c1C	-4.02
COc1cc(NC(=O)CCCCCCCN2CCN(C)CC2)c2ncccc2c1	1.09
O=C(/C=C/c1ccc(Cl)c(Cl)c1)NCCCCCN1CCCC(CNC(=O)Nc2ccc(C(F)(F)F)cc2)C1 (stereo not given)	1.39
O=C(Nc1ccc(Br)cc1)N(CCN1CCOCC1)CC(O)COc1ccc(Cl)c(F)c1 (stereo not given)	1.5
COc1cc(NC(=O)c2sc(-c3ccc(Cl)cc3)cc2NC(=O)CN2CCCC2)ccc1OCCN1CCCC1	4.39
COc1ccc(-c2cncc3ccc(C(=O)NCc4ccncc4)nc23)cc1	2.69
CC(C)n1ncc2c(C(=O)N3CCCc4ccccc43)cc(-c3ccccc3)nc21	3.97
CC(C)n1c(C2CCN(CC3CCN(C(=O)/C=C/c4ccc(Cl)c(Cl)c4)CC3)CC2)nc2ccccc21	-0.72
C[C@H](Nc1nc(C(Oc2ccccc2)c2ccccc2)nc2[nH]ncc12)c1ccccc1 (stereo not given in full)	0.54
CCCc1cc(C(=O)N[C@@H](Cc2ccccc2)[C@H](O)CNC(C)C)c(F)c(N2CCCC2=O)c1	-0.74

Reference: ChEMBL document CHEMBL3433997, “St. Jude Leishmania screening dataset” (2016)
